# Assay outcomes: PubChem, National Center for Advancing Translational Sciences (NCATS)
# Shown are actives, neighbours in structure and some others; about 10% of the full set was active somewhere.
# GPT2 inhibitor – GPT2 alanine aminotransferase inhibition | Potency, µM (series often up to 57.7 µM), for the others: top-dose activity change, negative = inhibition, actives largely listed as inhibitors | Recombinant GPT2, coupled pyruvate oxidase/HRP Amplex Red fluorescence | actives 0.25% (n = 100,000) | AID 1671188; note: nearly all actives have a fitted effect of over 60% in size
#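 Fluorescence of coupled pyruvate oxidase/HRP/Amplex Red system (50uM Amplex, 30 min, dark) reports pyruvate formed by GPT2. Enzyme reaction: 10ng/uL GPT2, 2mM L-alanine, 250uM a-KG, 30 min room temperature, pH 7.5; 50uM AOA control.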
# Luciferase inh – inhibitors of firefly (Photinus pyralis) luciferase; purified P. pyralis luciferase, luminescence, biochemical; Potency, µM (series often up to 115 µM), actives largely listed as inhibitors; actives 2.5% (n = 76,000); AID 1347043; note: nearly all actives have a fitted effect of over 65% in size
# Target sequence (P08659 whole entry, looked up): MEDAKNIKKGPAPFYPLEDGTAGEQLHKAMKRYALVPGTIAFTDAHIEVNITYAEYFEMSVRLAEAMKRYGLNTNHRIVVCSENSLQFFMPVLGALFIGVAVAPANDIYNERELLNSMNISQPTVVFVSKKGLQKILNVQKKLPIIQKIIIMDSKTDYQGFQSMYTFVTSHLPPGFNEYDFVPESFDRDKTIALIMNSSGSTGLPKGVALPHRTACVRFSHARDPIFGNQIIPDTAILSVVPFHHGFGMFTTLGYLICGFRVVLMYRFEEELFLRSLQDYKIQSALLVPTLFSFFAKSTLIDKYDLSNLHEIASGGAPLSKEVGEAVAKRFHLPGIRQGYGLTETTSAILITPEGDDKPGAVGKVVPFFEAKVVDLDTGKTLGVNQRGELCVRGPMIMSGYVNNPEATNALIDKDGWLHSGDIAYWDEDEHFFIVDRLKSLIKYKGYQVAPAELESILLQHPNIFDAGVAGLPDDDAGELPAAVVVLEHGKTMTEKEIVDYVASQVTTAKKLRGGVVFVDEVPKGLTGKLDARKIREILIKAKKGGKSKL
#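 Biochemical qHTS: compound (6-point titration) added to 10uM D-luciferin plus 10uM ATP in Tris acetate pH 7.5 buffer with Mg, Tween-20 and BSA, then purified enzyme at 10nM; light output imaged.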
# 3T3 cytotox – kills NIH 3T3 cells. NIH 3T3 viability, CellTiter-Glo ATP luminescence, 48-72 h. Potency, µM (series often up to 96.7 µM), for inactives: at the top dose activity change, negative = cytotoxicity, most hits filed as inhibitors. actives 4.3% (n = 94,000); note: nearly all actives have a fitted effect of over 55% in size
#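 Viability of NIH 3T3 cells after 48 or 72 hr compound treatment at 37 °C was assessed by CellTiter-Glo, with luminescence imaged following a 10 min room-temperature step.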
# hNpr1 antagonist – blocks ANP-stimulated signaling of human Npr1 receptor. AID 1347048. P16066. actives 1.6% (n = 76,000). Potency, µM (series often up to 46.3 µM), for inactives: top-dose activity change, negative = inhibition, usual class: inhibitors. HEK293 hNpr1 GloSensor cGMP, ANP-stimulated luminescence; calls by dose curve; note: nearly all actives have a fitted effect of over 60% in size
#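 HEK293 cells stably expressing human Npr1 and cGMP GloSensor pGS-40F, loaded 2 h with 2% GloSensor reagent, given compound 30 min at room temperature. Luminescence read before and 20 min after 0.1 nM hNppA.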
# HEK293 tox – HEK 293 cell cytotoxicity; Potency, µM (doses to about 115 µM), without a hit: top-dose activity change, negative = cytotoxicity, hits mostly inhibitors; HEK 293 viability, ATP luminescence (CellTiter-Glo), 48-72 h; actives 6.6% (n = 94,000); note: nearly all actives have a fitted effect of over 60% in size
#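 ATP-coupled CellTiter-Glo luminescence served as viability read-out, recorded 10 min after reagent addition at room temperature. HEK 293 cells, 250 cells/well, had been incubated with pintool-transferred compound for 48 or 72 hr at 37 degree Celsius.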
# Starred values were filed as active, the others as inactive; i = inactive; ? = inconclusive; . = no result given; ! = a repeat was not active; [ ] = another dose, or the depositor's remark. Unless noted, calls come from the whole dose curve; as a rule, active = well fitted curve in the direction sought with a large enough effect; inconclusive = small, poorly fitted or top-dose-only effect, or another doubt; inactive = no such curve, though single readings can be large; an effect the other way counts as inactive or inconclusive. % is set by controls: 0 for no effect and ±100 for the full control effect; potency is the fitted concentration of half-maximal effect.
SMILES,GPT2 inhibitor,Luciferase inh,3T3 cytotox,hNpr1 antagonist,HEK293 tox
O=C(CC[C@@H]1CNC(=O)[C@@H]2C[C@H](NCc3ccccn3)CN12)NCc1ccccc1,1.0%[88.5 µM],i,56.2µM*,0.3%[70.6 µM],70.8µM*
Cc1noc(C)c1C(=O)N1Cc2ccccc2CC2(CCCN2C)C1 (stereo not given),i,.,-16.6%,.,-25.2%
Cn1cc(CN2CCOC[C@H]2c2nc(C(C)(C)C)co2)c2ccccc21,-0.5%[88.5 µM],i,?,9.2%[70.6 µM],89.1µM*
COc1ccc(C(=O)N2CCc3ccc(C(=O)NCc4cccc(F)c4)cc32)cc1,-15.3%,i,?,-25.8%,39.8µM*
O=C(CCc1nnn2c1CN(C(=O)c1nccc3ccccc13)CC2)N1CCCC1,i,.,-21.4%,.,-12.6%
O[C@@H]1C[C@@H](c2nc(Cc3ccc(F)cc3Cl)no2)N(Cc2ccc(OC(F)(F)F)cc2)C1,0.9%,i,?,-12.2%,39.8µM*
CN(C)CC(=O)NC1CCN(c2ccc3nnc(C4CC4)n3n2)CC1,.,.,-20.4%,.,-6.7%
CC(C)(O)CN1CCC(=O)N(Cc2ccccc2)CCc2ccccc21,i,.,-7.9%[46.1 µM],.,?
CN1CCN(C(=O)c2cc(-c3ccc(F)cc3)c3nncn3n2)CC1,i,.,-20.9%,.,-12.0%
Cc1nn(-c2ccccn2)c(C)c1[C@@H]1C=C[C@@H](NC(=O)NC(C)C)C1,-17.8%[88.5 µM],?,?,0.6%[70.6 µM],-23.5%[172 µM]
COc1ccc(CNC(=O)C[C@@H]2CCNC[C@@H]2Cc2cc(-c3ccccc3)on2)cc1OC,-4.0%,i,-22.4%,-1.8%,-8.8%
COc1ccc(-n2nc(C3CCN(Cc4ccc(F)cc4)CC3)[nH]c2=O)cc1,i,i,?,-22.1%,17.8µM*!
O=C(NCCN1CCOCC1)c1noc(-c2ccccc2F)n1,i,i,-0.6%,-4.4%,2.8%
COc1ccc(-c2cccc(C(=O)NCC(C)C)c2)nn1,.,.,?,.,-23.3%[172 µM]
CCCc1noc(-c2cccn3c(CNC(=O)c4ccc(C(C)(C)C)cc4)nnc23)n1,i,i,39.8µM*,-4.9%,?
O=C(NCCNC(=O)C1CCCC1)c1cccc(-c2ccsc2)c1,-1.1%[88.5 µM],.,?,.,79.4µM*
COc1ccc(CN2CCc3nc(C(=O)Nc4ccccc4)oc3CC2)cc1,-14.9%[88.5 µM],20µM*,?,25.1µM*,?
Cc1nn(-c2ccccc2)c2c1C(C(C)C)N(C1CN(C(=O)C(C)(C)C)C1)C2=O (stereo not given),.,.,-4.3%,.,i
Clc1ccc(-c2cnc([C@@H]3COCCN3Cc3ccccc3)[nH]2)s1,-11.5%[88.5 µM],i,79.4µM*,?,100µM*
O=C(NC1CCCC1)NC1CCN(Cc2cccc(-c3ccc(F)cc3F)c2)CC1,.,.,?,.,35.5µM*!
COc1ccccc1-c1cccc(C(=O)O)c1,-9.7%[88.5 µM],.,i,.,-14.0%[172 µM]
Cc1ccc(-c2cccc(CN3CCCC3C(=O)NCC3CC3)c2)cc1Cl (stereo not given),.,.,?,.,31.6µM*
O=C(NCc1ccccc1Cl)c1ccc2nnc(-c3ccc(OC(F)(F)F)cc3)n2c1,-11.6%,.,?,.,?
COc1cccc(C(=O)Nc2ccc3c(c2)CN(Cc2cccc(OC)c2OC)C(=O)C(C)O3)c1 (stereo not given),i,i,35.5µM*,-18.5%,28.2µM*
Cc1cc(=O)n(CC(=O)Nc2ccc(Br)cc2)c(N2CCc3ccccc3C2)n1,i,i,?,-14.3%,89.1µM*
O=C(c1ccc(C(F)(F)F)cc1)N1CCC(C(=O)N2CCCC(c3nc4ncccc4[nH]3)C2)CC1 (stereo not given),i,.,-30.6%,.,?
COc1ccc(-c2cc(N3CCCC(NC(=O)c4ccc(C)cc4C)C3)n[nH]2)cc1 (stereo not given),-10.4%,15.8µM*,-17.6%,-15.9%,?
COc1cccc(CN2CCC3(CC2)COc2ccccc2NC3=O)c1,i,i,-12.3%,-4.3%,-21.1%
COC(=O)c1ccc2nc(C[C@@H]3C[C@@H](C(C)C)[C@H](CNC4CCOCC4)C=C3C)[nH]c2c1,-7.7%,i,?,1.2%,?
